# From PubChem BioAssay (Tox21)
# Results filed as inconclusive are left out. Entries that show only a call come without a potency. The source made the active and inactive calls. Calls come from the whole dose curve; as a rule, active = well fitted cell-killing curve with a large enough effect in the repeat runs; inconclusive = weak or mixed curves, or effect the other way; inactive = flat fitted curve, though single readings scatter.
# Key:
# [1] = cAMP Responsive Elements (CRE) small molecule antagonists, cell-based qHTS assay: qHTS cell viability counter screen (AID 2060913); conditions: CRE-bla HEK293T viability, CellTiter-Glo luminescence, 5 h; series mostly up to 92.4 µM; note: nearly all actives have a fitted effect of over 40% in size
# Procedure, shortened: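 Steps: cells plated and held 18 hrs at 37 C/5% CO2; compounds and NKH477 (0.25 uM final) added; 3 hrs incubation; reporter substrate read; CellTiter-Glo added to measure cytotoxicity by luminescence.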
# [2] = cAMP Responsive Elements (CRE) small molecule agonists, cell-based qHTS assay: qHTS cell viability counter screen (AID 2060914); conditions: CRE-bla HEK293T viability, CellTiter-Glo luminescence, 5 h; series mostly up to 92.4 µM;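 note: viability read after 3 h of compound exposure; nearly all actives have a fitted effect of over 50% in size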
# Procedure, shortened: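 Cells are seeded and incubated 18 h, treated with compounds in DMSO for 3 h, read for the bla reporter, then given CellTiter-Glo; luminescence is measured after 30 min at room temperature.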
SMILES,Potency [1],Potency [2]
NS(=O)(=O)c1ccccc1OC(F)(F)F,inactive,inactive
C=CS(=O)(=O)O,inactive,inactive
CCCCCCCCCCCCCCN(CCO)CCO,inactive,inactive
Nc1ccc(C(=O)O)c(O)c1,inactive,inactive
C#C[C@]1(O)CC[C@H]2[C@@H]3CCc4cc(OC5CCCC5)ccc4[C@H]3CC[C@@]21C,inactive,inactive
C=C1C[C@]23C[C@@]1(O)CC[C@H]2[C@@]12C=C[C@H](O)[C@@](C)(C(=O)O1)[C@H]2[C@@H]3C(=O)O,inactive,inactive
CCOC(=O)CC(O)(CC(=O)OCC)C(=O)OCC,inactive,inactive
O=Cc1ccc(Cl)c([N+](=O)[O-])c1,inactive,inactive
O=S(=O)(O)C(F)(F)F,inactive,inactive
OCCNCCO,inactive,inactive
COC(=O)C1=C(C)NC(COC(N)=O)=C(C(=O)OC(C)C)C1c1cccc(Cl)c1Cl (stereo unspecified),inactive,inactive
Clc1cccc(Cl)n1,inactive,inactive
CCOC(C)OCC,inactive,inactive
